Source: PubChem (National Center for Advancing Translational Sciences (NCATS))
In the library only some 0.45% were active in any assay of this set; here they are far more common.
CBFb RUNX1 block – CBF-beta/RUNX1 interaction disruption. AID 1477. 230,000 tested, under 10 active. Potency, µM (doses to about 59.8 µM), inactives show top-dose activity, negative = inhibition, hits mostly inhibitors. Q01196+Q13951. AlphaScreen CBFb-His/RUNX1-biotin binding, biochemical; further: % of control where 0% means no effect
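AlphaScreen binding: CBFb-His and RUNX1-biotin (30 nM each) preincubated 20 min, compound added for 15 min, then nickel and streptavidin beads for 90 min, all at room temperature. Disruption of the interaction by any mechanism counts as activity.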
Integrin act MD – activators of alpha7 integrin expression for muscular dystrophy; alpha7betagal myoblasts, beta-gal FDG fluorescence, 48 h; Potency, µM (doses to about 38.3 µM), for the others: top-dose activation, actives largely listed as activators; actives 0.064% (n = 350,000); AID 624291;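 further: potency means the concentration at half of the fitted maximal effect; 100% = response of the positive control SU9516; nearly all actives have a fitted effect of over 60% in size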
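Alpha7betagal+/- myoblasts (passage 13) were plated 16-24 hr, then exposed to compounds (1:260 dilution of DMSO stock) for 48 hours at 37C. After MPER lysis, β-galactosidase reporter activity was read as FDG fluorescence (ex 480/em 540) after 30 minutes.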
TRb SRC2 PPI – TRbeta-SRC2 interaction inhibition; actives 0.065% (n = 280,000); TRbeta-SRC2 peptide binding, fluorescence polarization; receptor liganded with 1 µM T3; Potency, µM (doses to about 106 µM), for the others: at the highest dose activity change, negative = inhibition, hits mostly inhibitors; AID 1469; P10828;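 further: potency means the concentration at half of the fitted maximal effect; plate controls were bound peptide for no effect and peptide without receptor for full effect; nearly all actives have a fitted effect of over 50% in size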
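Quantitative HTS by FP: 0.6 uM TRb LBD, 20 nM labeled SRC2 20-mer, 1 uM T3, 5% DMSO; 5 hr ambient incubation; % activity per concentration and potencies from concentration series.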
TR SRC2 fluor cs – counter-screen for TRb-SRC2 inhibitors: fluorescence interference; Potency, µM (highest dose often 106 µM), for inactives: at the top dose fluorescence change, negative = quenching; TRb/SRC2 Texas Red total fluorescence interference; actives 0.29% (n = 280,000); active means well fitted curve in either direction with a large enough effect; inconclusive means small, poorly fitted or top-dose-only effect; further: potency means the concentration at half of the fitted maximal effect; on the % scale 0 is the no-effect control and ±100 the full control effect
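Human TRb ligand-binding domain at 0.6 uM with 20 nM Texas Red SRC2 peptide in Tris buffer containing 1 uM T3 and 5% DMSO, incubated with compound 5 h at ambient temperature. Total fluorescence (555/632 nm) calculated as parallel + 2 × perpendicular.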
ERG-DNA inh – inhibitors of human ERG Ets domain-DNA interaction | P11308 | fluorescence polarization, His-ERG Ets domain / labelled DNA | Potency, µM (titrated, usually from 76.9 µM), for the others: top-dose FP activity, negative = inhibition, actives largely listed as inhibitors | actives 0.028% (n = 370,000); active means well fitted inhibition curve with a large enough effect in the polarisation, with a control signal flat; inconclusive means small, poorly fitted or top-dose-only effect, or effect the other way, or a change in a side signal; inactive means no such curve, though single readings can be large or run the other way; the % refers to the polarisation;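 further: polarization taken with two DNA probes labelled with fluorescein and Texas red; potency means the concentration at half of the fitted maximal effect; % of control where 0% means no effect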
Target sequence (P11308 whole entry, looked up, the tested form may be a part): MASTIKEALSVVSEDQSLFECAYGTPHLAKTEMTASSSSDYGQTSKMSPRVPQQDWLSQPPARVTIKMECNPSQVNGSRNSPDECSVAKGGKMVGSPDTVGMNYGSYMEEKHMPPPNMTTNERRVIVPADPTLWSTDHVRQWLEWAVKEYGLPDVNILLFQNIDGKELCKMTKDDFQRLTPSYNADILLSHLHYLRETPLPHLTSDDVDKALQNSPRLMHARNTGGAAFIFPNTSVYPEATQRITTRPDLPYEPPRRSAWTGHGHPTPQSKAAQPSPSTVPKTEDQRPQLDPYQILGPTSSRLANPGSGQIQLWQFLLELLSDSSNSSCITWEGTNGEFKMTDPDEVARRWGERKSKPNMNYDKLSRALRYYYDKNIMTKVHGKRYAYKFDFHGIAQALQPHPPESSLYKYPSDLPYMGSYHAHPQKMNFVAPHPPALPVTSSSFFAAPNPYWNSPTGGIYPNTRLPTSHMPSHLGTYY
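His-tagged ERG Ets domain (1 uM in the protein solution; 300mM KCl, 50mM Tris-HCl, 1mM EDTA, 1mM DTT, pH 7.5) received compound, then a probe mix of 5 nM fluorescein-DNA and 100nM Texas-615-DNA. Fluorescence polarization was read for both dyes.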
GoLoco inh red – blocks human Gai1 binding to RGS12 GoLoco peptide, red readout | P63096 | Gai1:RGS12 GoLoco peptide FP, rhodamine, 10 min | Potency, µM (series often up to 61.6 µM), for inactives: at the top dose activity, negative = inhibition, hits mostly inhibitors | actives 0.44% (n = 230,000) | AID 880; active means well fitted inhibition curve with a large enough effect, not every such curve was filed as active; inactive means no such curve, though single readings can be large or run the other way; further: potency means the concentration at half of the fitted maximal effect; on the % scale 0 is the no-effect control and ±100 the full control effect; nearly all actives have a fitted effect of over 30% in size
Numbers without * were called inactive; ? = inconclusive; / = no result shown; [ ] = dose if it differs, or a comment. Unless noted, the call rests on the fitted dose curve; in most records, active means well fitted curve in the direction sought with a large enough effect; inconclusive means small, poorly fitted or top-dose-only effect, or another doubt; inactive means no such curve, though single readings can be large; an effect the other way counts as inactive or inconclusive.

SMILES	CBFb RUNX1 block	Integrin act MD	TRb SRC2 PPI	TR SRC2 fluor cs	ERG-DNA inh	GoLoco inh red
CC1CCCCC12NC(=O)N(CC(=O)OCc1cccc(F)c1)C2=O (configuration not stated)	/	10µM*	/	/	0%	/
Nc1ccccc1NC(=O)c1ccc(CNC(=O)OCc2cccnc2)cc1	23%	/	0%	-2%	/	/
CCC(=O)N1CCc2cc(Br)cc(S(=O)(=O)N3CCCC(C(=O)N(C)c4ccc(Br)cc4)C3)c21 (configuration not stated)	/	/	-4%	178µM*[quencher]	-8%	/
CC1CCCCN1c1ncnc(N)c1[N+](=O)[O-] (configuration not stated)	-1%	4.5µM*	-4%	-2%	-11%	-5%
CCOc1cc(CNCCSc2nnnn2C)cc(Cl)c1OCc1ccc(Cl)cc1	/	/	-12%	20µM*[quencher]	4%	/
O=C(Nc1cc(Cl)ccc1O)C1CC(c2c(F)cccc2Cl)=NO1 (configuration not stated)	/	16%	/	/	3%	/
C=CC1=C2C=C(C3CC3)N(CCCCO)C=C2C(=O)C(C)(OC(=O)c2ccco2)C1=O (configuration not stated)	-2%[13.1 µM]	/	-1%[11.2 µM]	0%[11.2 µM]	/	-13%[14.2 µM]
CC[C@H](C)[C@H](NC(=O)[C@H](CO)NC(=O)[C@H](CC(C)C)NC(=O)[C@H](CO)NC(=O)[C@@H]1CCCN1C(=O)[C@H](CC(N)=O)NC(=O)[C@@H](N)CC(=O)O)C(=O)N[C@@H](CC(=O)O)C(=O)N[C@@H](CC(C)C)C(=O)N[C@H](C(=O)N[C@@H](Cc1ccccc1)C(=O)N[C@@H](Cc1cnc[nH]1)C(=O)N[C@@H](CC(C)C)C(=O)N[C@@H](CC(C)C)C(=O)N[C@@H](CCCNC(=N)N)C(=O)N[C@H](C(=O)N[C@@H](CC(C)C)C(=O)N[C@@H](CC(C)C)C(=O)N[C@@H](CCC(=O)O)C(=O)N[C@@H](CC(C)C)C(=O)N[C@@H](C)C(=O)N[C@@H](CCCNC(=N)N)C(=O)N[C@H](C(=O)N[C@@H](CCC(N)=O)C(=O)N[C@@H](CO)C(=O)N[C@@H](CCC(N)=O)C(=O)N[C@@H](CCCNC(=N)N)C(=O)N[C@@H](CCC(=O)O)C(=O)N[C@@H](CCCNC(=N)N)C(=O)N[C@@H](C)C(=O)N[C@@H](CCC(=O)O)C(=O)N[C@@H](CCC(N)=O)C(=O)N[C@@H](CC(N)=O)C(=O)N[C@@H](CCCNC(=N)N)C(=O)N[C@H](C(=O)N[C@H](C(=O)N[C@@H](Cc1ccccc1)C(=O)N[C@@H](CC(=O)O)C(=O)N[C@@H](CO)C(=O)N[C@H](C(N)=O)C(C)C)[C@@H](C)CC)[C@@H](C)CC)[C@@H](C)O)[C@@H](C)O)[C@@H](C)O	-1%	/	0%	2%	/	/
CCOc1ccc(-c2ccc(/C=C3/C(=N)N4C(C)=CSC4=NC3=O)o2)c([N+](=O)[O-])c1	-14%	-35%	?	79µM*[quencher]	-5%	19%
CC(C)CC(=O)Nc1ccc2nc(SCC(=O)N3CCOCC3)sc2c1	/	/	-14%	1259µM*[quencher]	-11%	/
COc1ccc2c(c1)O[C@H](c1ccc3c(c1)OCO3)[C@@H](OC(=O)Nc1ccc(OC(F)F)cc1)C2=O	13%	/	4%	-2%	/	-5%
Nc1ccc(N(CCO)CCO)cc1	/	14%	?	28%	-25%	8.9µM*
COc1cc([C@@H]2c3cc4c(cc3[C@@H](OC3OC5COC(C)OC5C(O)C3O)[C@H]3COC(=O)[C@H]23)OCO4)cc(OC)c1O (some centres not stated)	14%	/	1%	-1%	/	-17%
CNC(=O)/C(C#N)=C/c1cccc(Oc2ccccc2)c1	-12%	-15%	-7%	-2%	-1%	-2%
CCn1c(O)c(C=C2N=c3ccccc3=N2)sc1=S	-5%	-14%	-7%	1%	-9%	19%
CNC(=O)c1ccc(NC(=O)CC23CC4CC(CC(C4)C2)C3)cc1	/	4%	/	/	20%	/
CCCCN(C)C(=O)c1ccc2c(c1)N(Cc1ccc(F)cc1)C(=O)c1ccccc1S2(=O)=O	/	/	-12%	0.0011µM*[quencher]	8%	/
COC(=O)C[C@H]1c2ccccc2[C@H]2C(=C[C@@H](C)[C@H]3C(=O)N(O)C(=O)[C@H]32)N1C(=O)OC	-1%[13.1 µM]	/	1%[11.2 µM]	-1%[11.2 µM]	/	-3%[14.2 µM]
COc1ccc(-c2cc([C@H](O)C3CCCCN3)c3ccccc3n2)cc1 (some centres not stated)	/	/	/	/	/	7%[14.2 µM]
O=C(O)c1ccccc1OS(=O)(=O)O	23%	/	-4%	-5%	/	/
Cc1ccccc1C1CC(=O)Oc2ccc(C(C)(C)C)cc21 (configuration not stated)	0%[89.1 µM]	/	6%	0%	/	16%[88.7 µM]
Cc1ccc(NC(=O)c2cnccn2)cc1S(=O)(=O)N(C)C	17%	5%	4%	-2%	-6%	0%
CC(C)CCNC(=O)c1ccc2c(SCC(=O)O)c3c(nc2c1)CCCC3	5%	17%	-10%	-1%	?	10%
O=C(O)CSc1c2c(nc3cc(C(=O)NCCN4CCOCC4)ccc13)CCC2	?	?	-12%	50µM*[fluorescent]	9%	-16%
C=CCOC(=O)CC(C)C	/	/	-2%[201 µM]	-4%[201 µM]	/	/
SMILES	CBFb RUNX1 block	Integrin act MD	TRb SRC2 PPI	TR SRC2 fluor cs	ERG-DNA inh	GoLoco inh red
COc1ccccc1CNc1nc2nc(C)c(Cl)c(C)n2n1	/	/	-18%[53 µM]	0.022µM*[quencher]	1%	/
Cc1ccc(NC(=O)Cc2coc3ccc(C(C)C)cc23)c(C)c1	/	/	-5%	4%	2%	/
CCCNc1c(F)c(F)c2c(C)c3ccccc3nc2c1F	6%	-35%	5%	3%	0%	28µM*
O=C(Cl)c1cccc([N+](=O)[O-])c1	-1%[21.7 µM]	/	-1%	-2%	/	-2%
O=C1CC(c2ccccc2)=NN1c1nc(-c2ccccc2)cs1	?	?	?	32µM*[quencher]	-9%	34%
CCc1nnc(SCc2cccc(Cl)c2)c2cc3sccc3n12	/	/	-15%	25µM*[quencher]	2%	/
COCCNC(=O)Cn1c(-c2cccs2)cc2cc(Cl)ccc21	/	/	-20%	126µM*[quencher]	5%	/
Cc1noc(C)c1-c1nc(Nc2ccncc2)c2ccccc2n1	/	/	-2%	-3%	/	-23%
COC(=O)c1ccc(Nc2ncnc3c2nc2n3CCCC2)cc1	/	/	-17%	18µM*[quencher]	4%	/
CCCCCCCCCCCCCCCCCCN	/	/	4%[201 µM]	1%[201 µM]	/	/
CCOC(=O)c1cn(CC)c2ccc(S(=O)(=O)N3CCC(C)CC3)cc2c1=O	9%	-25%	-4%	-2%	-12%	4%
CC[C@H](C)[C@H](NC(=O)[C@H](Cc1ccc(O)cc1)NC(=O)[C@@H](NC(=O)[C@H](CCCN=C(N)N)NC(=O)[C@@H](N)CC(=O)O)C(C)C)C(=O)N[C@@H](Cc1ccc(N)cc1)C(=O)N1CCC[C@H]1C(=O)N[C@@H](Cc1ccccc1)C(=O)O	19%	/	1%	-17%	/	/
O=C(COc1ccc(F)cc1)NCC(c1ccc(Cl)cc1)N1CCCCC1 (configuration not stated)	/	/	-26%	40µM*[quencher]	2%	/
CCN(CC)c1cc2c(cc1F)c(=O)c(S(=O)(=O)c1ccc(OC)cc1)cn2CC	/	/	-25%	50µM*[quencher]	0%	/
C/C1=C\[C@@H](O)C(C(C)C)C(OC(=O)c2ccc(O)cc2)C/C(C)=C/CC1 (some centres not stated)	5%	/	-5%	-6%	/	/
